Screens deposited in PubChem by several laboratories.
GRK2 aptamer HTS: compounds blocking aptamer binding on GRK2 – biochemical, human GRK2, bead flow cytometry, HTS, primary screen; actives 0.59% (n = 330,000); AID 488847, 2010; inhibition of aptamer binding, % at 10 µM; FAM-aptamer displacement from GRK2; Beta-adrenergic receptor kinase 1 (Homo sapiens), P25098;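 active = inhibition of aptamer binding above 40%, roughly 3 SD of noise, on plates passing a quality check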;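 also: median bead fluorescence of bound FAM aptamer so fluorescent compounds give negative values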
Target sequence (P25098 whole entry, looked up): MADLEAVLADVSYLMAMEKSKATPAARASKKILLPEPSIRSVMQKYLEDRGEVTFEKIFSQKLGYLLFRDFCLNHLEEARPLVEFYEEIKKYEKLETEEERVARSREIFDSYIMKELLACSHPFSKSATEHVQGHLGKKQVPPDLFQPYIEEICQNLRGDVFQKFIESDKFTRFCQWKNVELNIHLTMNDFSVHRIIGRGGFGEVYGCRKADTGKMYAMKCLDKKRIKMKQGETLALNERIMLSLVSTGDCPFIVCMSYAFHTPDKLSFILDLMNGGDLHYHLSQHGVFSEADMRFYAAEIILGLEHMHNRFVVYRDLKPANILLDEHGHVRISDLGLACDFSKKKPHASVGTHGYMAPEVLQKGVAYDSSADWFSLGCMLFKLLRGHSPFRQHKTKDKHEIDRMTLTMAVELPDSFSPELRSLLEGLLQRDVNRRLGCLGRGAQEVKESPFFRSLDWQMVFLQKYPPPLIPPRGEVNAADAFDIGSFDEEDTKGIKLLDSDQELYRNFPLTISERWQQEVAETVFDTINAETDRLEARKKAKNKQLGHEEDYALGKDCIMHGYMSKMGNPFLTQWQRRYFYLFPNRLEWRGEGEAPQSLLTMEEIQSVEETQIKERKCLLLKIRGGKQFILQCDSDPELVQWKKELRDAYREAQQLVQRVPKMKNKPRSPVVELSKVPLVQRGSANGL
PP1 inh: PP1-alpha phosphatase inhibitors, primary screen, counter-screen for PP5 inhibitor project, biochemical, fluorescence, OMFP substrate, single point; Serine/threonine-protein phosphatase PP1-alpha catalytic subunit (Homo sapiens), P62136; purified PP1alpha; inhibition, % at 6.7 µM; actives 0.9% (n = 320,000); AID 2235, 2010;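 active = inhibition above the mean inhibition of all tested compounds plus 3 SD, computed separately for each screening campaign, cut at about 15% in these data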
B2AR ag: beta2AR agonists driving receptor internalization, primary screen, cell-based, FAP fluorogen, flow cytometry; Beta-2 adrenergic receptor (Homo sapiens), P07550; Am2.2-beta2AR cells; response, % (concentration not given with the values); actives 0.43% (n = 340,000); AID 504454, 2011;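 active = response above a set limit, near 3 SD of response in nonfluorescent compounds, cut at about 42% in these data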
Exocytosis inh: LAMP-1 surface exposure blockers, TALL-104 cells – cell-based, flow cytometry, MLPCN library, primary screen; actives 0.66% (n = 360,000); inhibition, % at 10 µM; TALL-104 LAMP-1 surface exposure; cells stimulated with thapsigargin and PMA;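 active = inhibition above about 55%, limit read from the data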
NadD block: inhibitors of S. aureus NadD, primary screen, biochemical, colorimetric, uHTS; Nicotinate-nucleotide adenylyltransferase NadD (Staphylococcus aureus N315); purified NadD enzyme, colorimetric absorbance read-out; inhibition, % at 20 µM; actives 0.78% (n = 360,000); in the data active = inhibition above about 26%
Hits are given with their value; n = inactive; x = not tested or not shown. Most compounds without a hit are left out; they make up all but 2.9% or so of the library.

SMILES	GRK2 aptamer HTS	PP1 inh	B2AR ag	Exocytosis inh	NadD block
O=C1/C(=C\c2ccccn2)SC(=S)N1c1ccc(S(=O)(=O)Nc2nccs2)cc1	n	n	n	n	44.0
CCCCN1C(=O)/C(=C/C=C2\Oc3ccccc3N2CC)SC1=S	x	x	n	n	n
CC(C)(C)c1nnc(NS(=O)(=O)c2cc(Cl)ccc2Cl)s1	n	n	n	n	n
O=C(CO/N=C/c1ccc(OC(F)F)cc1)N1CCc2ccccc21	100	n	n	n	n
CCCCCN=C(N)N/N=C/c1c[nH]c2ccc(OC)cc12	n	n	47	n	n
O=C(c1nc2ccccn2c1CNCC1OCCc2ccccc21)N1CCOCC1 (configuration not stated)	n	n	n	n	n
CCN(CC)CCC=C(c1cccs1)c1cccs1	x	x	n	n	n
O=C(CN(c1ccccc1)S(=O)(=O)c1ccccc1[N+](=O)[O-])NN=C1CCCCCCC1	n	n	n	n	n
CSC1=NC(C)(C)C=C(/C=C/c2ccc(Cl)cc2)N1	n	n	84	n	n
O=C(CN1CCN(c2ccccc2)CC1)Nc1ccc(Oc2ccccc2)cc1	n	n	n	n	n
CC(C)CN(C(=O)COC(=O)c1ccc2c(c1)OCO2)c1c(N)n(Cc2ccccc2)c(=O)[nH]c1=O	n	n	n	n	n
Cc1nnc2ccc(-c3ccc(NC(=O)c4cccnc4Cl)cc3)nn12	n	n	n	n	n
Cc1cc(N/N=C/c2ccccc2O)c2ccccc2n1	n	n	n	76	n
COc1ccc(-c2[nH]c(-c3ccc(Cl)cc3)nc2SCC(=O)Nc2nccs2)cc1	n	16.2	n	n	n
CCOc1ccc(Nc2oc(-c3ccccc3Cl)nc2C#N)cc1	n	17.2	x	x	x
Cc1cccc(N2C(=O)C(O)=C(C(=O)c3cccs3)C2c2ccc(Cl)cc2)n1 (configuration not stated)	n	17.4	n	n	n
CC(=O)Nc1ccc(C(=O)COC(=O)C2CC2C)c(F)c1 (configuration not stated)	x	x	n	n	n
COC(=O)c1ccc(COc2ccccc2/C=N/Nc2cccc(C(=O)O)c2)cc1	x	x	n	n	n
Cc1cccc(C(C)C)c1NC(=O)c1ccc(COc2ccc3c(C)cc(=O)oc3c2)cc1	n	17	n	n	n
CCOc1ccc(CCNC(=O)c2ccc3c(c2)NC(=O)C2CCCN32)cc1OCC (configuration not stated)	n	n	x	x	x
COC(=O)C1=C(O)/C(=C\c2ccc(CNS(=O)(=O)c3ccc(Cl)cc3)o2)N=C1C	n	n	n	n	n
NCCNc1ccc(C(=O)N2c3ccccc3Sc3ccccc32)cc1[N+](=O)[O-]	n	n	n	66.1	n
CC(=O)Nc1ccc(OC(=O)N2CCCC2)cc1	n	n	n	n	n
CCOc1cc(CNCC2CCCO2)cc(Br)c1OCC(N)=O (configuration not stated)	n	17	n	n	n
CC#CCN1c2ccccc2[C@]23C[C@@H](C(=O)OC)N=C2NC(C(=O)OC)=C(C(=O)OC)[C@H]13	n	n	n	n	n
SMILES	GRK2 aptamer HTS	PP1 inh	B2AR ag	Exocytosis inh	NadD block
CC(=O)OC(C)C1C2=C(C(=O)CC1(C)O)C(=O)c1c(ccc(-c3ccc4c(c3O)C(=O)C3=C(C4=O)C(C(C)OC(C)=O)C(C)(O)CC3=O)c1O)C2=O (configuration not stated)	x	x	n	n	45
CCCCCCc1cc2cc(C(=O)Nc3ccccc3)c(=O)oc2cc1O	n	n	n	n	n
O=C1CCNc2cc3ccccc3cc21	n	n	n	n	30.8
Cc1cc(C)nc(S/C=C/C(=O)c2ccccc2F)n1	n	n	n	62	n
COc1cc(C(=O)Nc2ccc3c(c2)Cc2cc(NC(=O)c4cc(OC)c(OC)c(OC)c4)ccc2-3)cc(OC)c1OC	n	n	n	n	n
CC(=O)Oc1oc(-c2ccccc2)nc1C=Nc1ccc(N(C)C)cc1	n	n	n	93.6	n
CC(C)OCCCN1CN(S(=O)(=O)c2cccc(Cl)c2)c2nc3ccccc3nc21	n	n	n	n	n
Cc1ccc(NC(=O)CSc2nc(O)c(Cc3ccccc3)c(=O)n2-c2ccccc2)cc1	n	n	n	n	n
O=C(O)CN1C(=O)/C(=C\c2cc(Br)ccc2OCc2ccc(Cl)cc2)SC1=S	n	x	n	n	n
COc1ccc(C2=NS(=O)(=O)N(C)C(C(=O)Nc3ccc(OC)c(OC)c3)=C2)cc1	n	n	n	n	n
Cc1cc(C)nc(NC(=NCCc2c[nH]c3ccccc23)NC(=O)c2ccco2)n1	n	n	n	95	n
COC(=O)C1=C(C)NC(=O)/C1=C\c1cc(C)n(-c2ccc(F)cc2)c1C	n	n	n	104	n
COc1ccc(C(C(=O)NC2CCCCC2)N(C(=O)CCl)c2cccc(Cl)c2)cc1 (configuration not stated)	n	n	42.5	n	n
CC(C)c1cc(NCC2CCCO2)n2c(nc3ccccc32)c1C#N (configuration not stated)	n	n	n	n	n
Cc1ccc(/C=C/C(=O)Nc2nnc(SCc3ccc(C#N)cc3)s2)o1	100	n	n	n	n
CCC1CN(S(=O)(=O)c2cc(-c3cc(C)no3)ccc2OC)c2cc(C)ccc2O1 (configuration not stated)	n	n	n	70	n
COc1cc(/C=C(/C#N)C(=O)Nc2ccccc2)ccc1OCc1ccc(C(=O)O)cc1	n	n	n	n	n
CCCCCn1c(N2CCC(Cc3ccccc3)CC2)nc2c1c(=O)[nH]c(=O)n2C	n	16	n	n	n
O=c1ccc(-c2ccc(S(=O)(=O)Nc3ccc(F)cc3)s2)n[nH]1	n	n	n	n	n
COc1ccc(C(=O)Nn2c(SCC(=O)c3ccccc3)nc3ccccc3c2=O)cc1	n	n	n	n	n
CN(C)C(=O)c1cccc(-c2cccc3nccn23)c1	x	x	x	n	n
CCC(c1nnnn1CCc1ccccc1)N(Cc1ccco1)Cc1cc2c(C)ccc(C)c2[nH]c1=O (configuration not stated)	n	16	n	n	n
Cc1cccc2c1N(CCCOc1ccc(C(C)(C)C)cc1)C(=O)C2=O	n	n	n	n	n
O=C(O)c1cccnc1SC1CC(=O)N(c2ccc(OC(F)F)cc2)C1=O (configuration not stated)	n	16	n	n	n
CCN(CC)c1ccc(-c2sc(Nc3ccccc3)n[n+]2-c2ccc(F)cc2)cc1	n	17.3	n	n	n
COc1cc(C(=O)NNC(=O)/C=C/c2ccco2)cc(OC)c1OC	42.0	x	n	n	n
COc1ccc(/C=C2/SC(=S)N(c3ccc(S(=O)(=O)Nc4nccs4)cc3)C2=O)cc1	n	n	n	n	56.0
